Assay results as given in PubChem BioAssay (NCI).
This is part of a sample that, as a whole, favours compounds with a hit. Of some 79,000 tested, about 15% had one in any assay. Unmarked numbers belong to inactive results. Activity calls are given as the source filed them. Rule as the data show it: active = growth inhibition above about 70%; inactive = the rest.

Experiment: NCI Yeast Anticancer Drug Screen. Data for the rad50 strain (AID 155);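 also: 0% = growth of vehicle-only cultures of the same strain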
Conditions: S. cerevisiae rad50 strain growth inhibition; at 50.0 µM (retest, dose inferred, filed as 5.0); stronger effect = higher value
How it was run: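 Relative growth inhibition (compound vs vehicle) was measured in yeast with a defined repair-gene alteration.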
With `O=CC=C(c1ccccc1)c1ccccc1` the growth inhibition was 86% (active). `FC(F)(F)c1nc2nc(Cl)c(Cl)nc2n1CCCN1CCOCC1` showed a growth inhibition of 63%. For `BrCC[P+](c1ccccc1)(c1ccccc1)c1ccccc1`, the growth inhibition was 97% (active). For `N#CSc1ccc(S(N)(=O)=O)cc1`, the growth inhibition was 97% (active). For `O=[N+]([O-])c1ccc2nc3ccccc3cc2c1`, the growth inhibition was 92% (active). In the case of `O=C(NC(Nc1ccc(F)c(Cl)c1)(C(F)(F)F)C(F)(F)F)C(C(F)(F)F)C(F)(F)F`, the growth inhibition is reported as 96% (active). With `O=C(/C=C\c1ccc(Cl)cc1Cl)c1cccs1` the growth inhibition was 61%. For `O=C(NCCCCNCCCNC(=O)c1cc(-c2ccccc2)nc2ccccc12)c1cc(-c2ccccc2)nc2ccccc12`, the growth inhibition was 97% (active). Molecule `NC(=NCc1ccccc1)N/N=C\c1ccnc2ccccc12` has a growth inhibition of 46%. `CCCCN(CCCC)CCSc1ccc(Cl)cc1` showed a growth inhibition of 18%. For `COc1cc(C2C3=C(COC3=O)Oc3cc4c(cc32)OCO4)ccc1O` (stereo not drawn), the growth inhibition was 95% (active). For `C#CCCCc1ccccc1`, the growth inhibition was 37%. `CCc1ccc(NS(=O)(=O)c2ccccc2)c([N+](=O)[O-])c1` showed a growth inhibition of 39%. Work on `COc1ccc(C2c3cc4c(cc3OC(C)(O)C2C)OCO4)c(OC)c1` (stereo not drawn) yielded a growth inhibition of 66%. In the case of `COC(=O)c1ccc(CCC2=CC(=O)C(Br)=CC2=O)cc1`, the growth inhibition is reported as 99% (active). `NNC(=O)CCc1ccc2ccc3ccccc3c2c1` showed a growth inhibition of 7%. In the case of `Cn1c2ccccc2c(=O)c2cc(NC(=O)CCCCC(=O)Nc3ccc4c(c3)c(=O)c3ccccc3n4C)ccc21`, the growth inhibition is reported as 82% (active). With `CC(CC(C)(C)[N+](C)(C)C)[N+](C)(C)C` (stereo not drawn) the growth inhibition was 95% (active). Work on `CC1CCN(CCC(=O)c2ccc(Cl)cc2)CC1` yielded a growth inhibition of 36%. Work on `CCCCCCCCCCCCCCC(C(=O)[O-])[n+]1ccccc1` (stereo not drawn) yielded a growth inhibition of 20%. In the case of `CNC1C(OC2C(OC3C(O)C(O)C(N=C(N)N)C(O)C3N=C(N)N)OC(C)C2(O)CO)OC(CO)C(O)C1O` (stereo not drawn), the growth inhibition is reported as -6%. For `O=C(O)c1ccccc1-c1ccccc1C(=O)Nc1ccc2c(c1)Cc1ccccc1-2`, the growth inhibition was 37%. In the case of `O=[N+]([O-])c1cccc2nc3ccccc3c(NCCCN3CCOCC3)c12`, the growth inhibition is reported as 97% (active). In the case of `C=CC(C)(O)CCC1C(=C)C(O)CC2C(C)(C)CCCC12C` (stereo not drawn), the growth inhibition is reported as 43%. In the case of `CN1c2ccc(Cl)cc2C(=O)NC1c1ccc([N+](=O)[O-])s1` (stereo not drawn), the growth inhibition is reported as 95% (active). In the case of `[O-][n+]1c2ccc(O)cc2nc2ccc(Br)cc21`, the growth inhibition is reported as 96% (active). In the case of `O=C1c2ccccc2-c2nc3ccccc3nc21`, the growth inhibition is reported as 97% (active). Molecule `CCCCN1C(=O)N(c2ccc(OCC)cc2)C2N(CCCC)C1C(C)(C)C2(C)C` (stereo not drawn) has a growth inhibition of 50%. With `CO[C@H]1C[C@](C)(O)Cc2cc3c(c(O)c21)C(=O)c1c(O)cc2c(c1C3=O)O[C@@H]1O[C@@]2(C)[C@H](O)[C@@H](N(C)C)[C@@H]1O` the growth inhibition was 75% (active). For `COc1cc2c(cc1[N+](=O)[O-])C(=O)C(Br)(Br)CCC2`, the growth inhibition was 98% (active). For `O=C1OC(CCl)CN1/N=C/c1ccc([N+](=O)[O-])o1` (stereo not drawn), the growth inhibition was 78% (active). With `CN(C)CCOc1ccc2c(c1)C/C(=C/c1ncc([N+](=O)[O-])n1C)C2=O` the growth inhibition was 75% (active). In the case of `CCCCCCCCCCCCCCCCCCN(C)CC(COP(=O)([O-])OCC[N+](C)(C)C)OC` (stereo not drawn), the growth inhibition is reported as 98% (active). In the case of `CC(C)c1ccccc1NC(=O)/C(Cl)=C(\Cl)C(=O)O`, the growth inhibition is reported as 82% (active). Work on `O=[N+]([O-])C(=C(Sc1ccccc1)Sc1ccccc1)C(Cl)=C(Cl)Cl` yielded a growth inhibition of 53%. With `C(=C\c1ccccc1)/COc1ccccc1C(N1CCOCC1)n1nc2ccccc2n1` (stereo not drawn) the growth inhibition was 98% (active). `O=C1C(Nc2ccccc2)=C(Oc2ccccc2)C(=O)c2ccccc21` gave a growth inhibition of 26%. With `CCN(CC)CCN1C(=O)c2cccc3cc(OC)cc(c23)C1=O` the growth inhibition was 94% (active). In the case of `CN(C)Cc1cc(N=Nc2ccc(Cl)cc2)cc(CN(C)C)c1O`, the growth inhibition is reported as 73% (active).

Same assay, conditions: S. cerevisiae rad50 strain growth inhibition; at 50.0 µM; stronger effect = higher value
`O=CC=C(c1ccccc1)c1ccccc1` showed a growth inhibition of 39.6%. For `FC(F)(F)c1nc2nc(Cl)c(Cl)nc2n1CCCN1CCOCC1`, the growth inhibition was 67%. With `BrCC[P+](c1ccccc1)(c1ccccc1)c1ccccc1` the growth inhibition was 84.7% (active). Work on `N#CSc1ccc(S(N)(=O)=O)cc1` yielded a growth inhibition of 56.9%. With `O=[N+]([O-])c1ccc2nc3ccccc3cc2c1` the growth inhibition was 87% (active). Molecule `O=C(NC(Nc1ccc(F)c(Cl)c1)(C(F)(F)F)C(F)(F)F)C(C(F)(F)F)C(F)(F)F` has a growth inhibition of 24.6%. Molecule `O=C(/C=C\c1ccc(Cl)cc1Cl)c1cccs1` has a growth inhibition of -9.15%. In the case of `O=C(NCCCCNCCCNC(=O)c1cc(-c2ccccc2)nc2ccccc12)c1cc(-c2ccccc2)nc2ccccc12`, the growth inhibition is reported as 97% (active). For `NC(=NCc1ccccc1)N/N=C\c1ccnc2ccccc12`, the growth inhibition was 36%. In the case of `CCCCN(CCCC)CCSc1ccc(Cl)cc1`, the growth inhibition is reported as 87.3% (active). In the case of `COc1cc(C2C3=C(COC3=O)Oc3cc4c(cc32)OCO4)ccc1O` (stereo not drawn), the growth inhibition is reported as 55.9%. `C#CCCCc1ccccc1` gave a growth inhibition of 24.1%. With `CCc1ccc(NS(=O)(=O)c2ccccc2)c([N+](=O)[O-])c1` the growth inhibition was 37.2%. In the case of `COc1ccc(C2c3cc4c(cc3OC(C)(O)C2C)OCO4)c(OC)c1` (stereo not drawn), the growth inhibition is reported as 95.5% (active). In the case of `COC(=O)c1ccc(CCC2=CC(=O)C(Br)=CC2=O)cc1`, the growth inhibition is reported as 61.1%. With `NNC(=O)CCc1ccc2ccc3ccccc3c2c1` the growth inhibition was 28.1%. In the case of `Cn1c2ccccc2c(=O)c2cc(NC(=O)CCCCC(=O)Nc3ccc4c(c3)c(=O)c3ccccc3n4C)ccc21`, the growth inhibition is reported as 80.5% (active). For `CC(CC(C)(C)[N+](C)(C)C)[N+](C)(C)C` (stereo not drawn), the growth inhibition was 92.8% (active). In the case of `CC1CCN(CCC(=O)c2ccc(Cl)cc2)CC1`, the growth inhibition is reported as 77.5% (active). With `CCCCCCCCCCCCCCC(C(=O)[O-])[n+]1ccccc1` (stereo not drawn) the growth inhibition was 98.5% (active). In the case of `CNC1C(OC2C(OC3C(O)C(O)C(N=C(N)N)C(O)C3N=C(N)N)OC(C)C2(O)CO)OC(CO)C(O)C1O` (stereo not drawn), the growth inhibition is reported as 91.3% (active). In the case of `O=C(O)c1ccccc1-c1ccccc1C(=O)Nc1ccc2c(c1)Cc1ccccc1-2`, the growth inhibition is reported as 71.2% (active). With `O=[N+]([O-])c1cccc2nc3ccccc3c(NCCCN3CCOCC3)c12` the growth inhibition was 96% (active). For `C=CC(C)(O)CCC1C(=C)C(O)CC2C(C)(C)CCCC12C` (stereo not drawn), the growth inhibition was 63.6%. With `CN1c2ccc(Cl)cc2C(=O)NC1c1ccc([N+](=O)[O-])s1` (stereo not drawn) the growth inhibition was 91.3% (active). For `[O-][n+]1c2ccc(O)cc2nc2ccc(Br)cc21`, the growth inhibition was 88.5% (active). In the case of `O=C1c2ccccc2-c2nc3ccccc3nc21`, the growth inhibition is reported as -20.6%. Molecule `CCCCN1C(=O)N(c2ccc(OCC)cc2)C2N(CCCC)C1C(C)(C)C2(C)C` (stereo not drawn) has a growth inhibition of 49.6%. `CO[C@H]1C[C@](C)(O)Cc2cc3c(c(O)c21)C(=O)c1c(O)cc2c(c1C3=O)O[C@@H]1O[C@@]2(C)[C@H](O)[C@@H](N(C)C)[C@@H]1O` gave a growth inhibition of 20.9%. With `COc1cc2c(cc1[N+](=O)[O-])C(=O)C(Br)(Br)CCC2` the growth inhibition was 91.2% (active). For `O=C1OC(CCl)CN1/N=C/c1ccc([N+](=O)[O-])o1` (stereo not drawn), the growth inhibition was 21.7%. In the case of `CN(C)CCOc1ccc2c(c1)C/C(=C/c1ncc([N+](=O)[O-])n1C)C2=O`, the growth inhibition is reported as 74.3% (active). With `CCCCCCCCCCCCCCCCCCN(C)CC(COP(=O)([O-])OCC[N+](C)(C)C)OC` (stereo not drawn) the growth inhibition was 88.2% (active). In the case of `CC(C)c1ccccc1NC(=O)/C(Cl)=C(\Cl)C(=O)O`, the growth inhibition is reported as 30.1%. For `O=[N+]([O-])C(=C(Sc1ccccc1)Sc1ccccc1)C(Cl)=C(Cl)Cl`, the growth inhibition was 19.6%. In the case of `C(=C\c1ccccc1)/COc1ccccc1C(N1CCOCC1)n1nc2ccccc2n1` (stereo not drawn), the growth inhibition is reported as 98.1% (active). Work on `O=C1C(Nc2ccccc2)=C(Oc2ccccc2)C(=O)c2ccccc21` yielded a growth inhibition of 23.7%. With `CCN(CC)CCN1C(=O)c2cccc3cc(OC)cc(c23)C1=O` the growth inhibition was 79.6% (active). Work on `CN(C)Cc1cc(N=Nc2ccc(Cl)cc2)cc(CN(C)C)c1O` yielded a growth inhibition of 56.8%.
